Screening data (PubChem)
Epigenetic derep = epigenetic control regulation, reporter derepression; Potency, µM (highest dose often 53.9 µM), without a hit: top-dose GFP activation, actives largely listed as activators; hit rate 0.2% among 280,000; AID 1865; murine LDR cells, GFP reporter derepression, 30 h; also: % of control where 0% means no effect; nearly all actives have a fitted effect of over 60% in size
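Reporter derepression read as number of fluorescent GFP-positive objects, 20-120 um in size, counted by laser-scanning cytometer. Mouse LDR line with an epigenetically silenced CMV-GFP locus; compound incubation 30 h, 37 C.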
JMJD2E inh = JMJD2E (human) inhibition; B2RXH2; JMJD2E catalytic domain, FDH-coupled NADH fluorescence (FDH is formaldehyde dehydrogenase); Potency, µM (titrated, usually from 57.1 µM), for inactives: at the highest dose activity change, negative = inhibition, usual class: inhibitors; hit rate 1.6% among 230,000; AID 2147; active = well fitted inhibition curve with a large enough effect, not every such curve was filed as active; inconclusive = small, poorly fitted or top-dose-only effect, or another doubt; inactive = no such curve, though single readings can be large or run the other way;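 also: 0% = wells with enzyme and -100% = buffer wells without enzyme; nearly all actives have a fitted effect of over 50% in size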
Target sequence (B2RXH2 1-337 limits assumed): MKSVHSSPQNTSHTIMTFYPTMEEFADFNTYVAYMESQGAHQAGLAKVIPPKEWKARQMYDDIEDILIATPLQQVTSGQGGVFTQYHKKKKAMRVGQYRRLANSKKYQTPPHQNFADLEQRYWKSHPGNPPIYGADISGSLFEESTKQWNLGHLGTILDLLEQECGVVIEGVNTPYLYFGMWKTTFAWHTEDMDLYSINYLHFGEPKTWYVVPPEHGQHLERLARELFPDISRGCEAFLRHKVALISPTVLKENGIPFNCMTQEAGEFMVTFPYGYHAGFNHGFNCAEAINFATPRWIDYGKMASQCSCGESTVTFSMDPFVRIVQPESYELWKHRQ
KAT2A inh = blocks human GCN5L2 histone acetyltransferase | Potency, µM (series often up to 58.9 µM), inactives show top-dose activity change, negative = inhibition, hits mostly inhibitors | Q92830 | hit rate 0.21% among 390,000 | GCN5L2 HAT assay, ThioGlo1 CoA-SH fluorescence | AID 504327; also: % is scaled to controls: 0 for no effect and ±100 for the full control effect
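Compounds, pin-transferred from DMSO stocks, meet 20nM GCN5L2 for 15 min before the reaction begins with H3(1-25) peptide (75uM) and acetyl-CoA (70uM). Thiol-reactive ThioGlo1 reports CoA release over 20 min at room temperature.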
NPSR antagonist = neuropeptide S receptor (human) antagonism, cAMP; Q6W5P4; CHO-NPSR cells, cAMP TR-FRET, antagonist mode; Potency, µM (highest dose often 38.3 µM), without a hit: at the highest dose activity change, negative = inhibition, usual class: inhibitors; hit rate 1% among 220,000; AID 1461; also: % is scaled to controls: 0 for no effect and ±100 for the full control effect; nearly all actives have a fitted effect of over 50% in size
Target sequence (Q6W5P4 whole entry, looked up): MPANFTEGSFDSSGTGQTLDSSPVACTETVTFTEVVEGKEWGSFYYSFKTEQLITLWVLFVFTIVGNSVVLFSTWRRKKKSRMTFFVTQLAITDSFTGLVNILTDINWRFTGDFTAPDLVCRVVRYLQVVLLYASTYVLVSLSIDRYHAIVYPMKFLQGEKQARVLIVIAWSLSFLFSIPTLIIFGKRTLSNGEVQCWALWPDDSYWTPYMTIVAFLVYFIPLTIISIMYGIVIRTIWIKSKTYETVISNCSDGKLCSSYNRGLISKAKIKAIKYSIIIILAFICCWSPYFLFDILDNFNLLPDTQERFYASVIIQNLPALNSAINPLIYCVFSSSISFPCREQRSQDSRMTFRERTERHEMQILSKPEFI
IMPase Li inh = membrane-permeable IMPase blocker, potentiated with lithium | Potency, µM (series often up to 59.4 µM), without a hit: at the highest dose activity, negative = IMPase inhibition, most hits filed as inhibitors | hit rate 0.35% among 210,000 | CHO-M1 cells, IP1 TR-FRET (IP-One), carbachol + lithium;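 also: IP1 builds up when IMPase is blocked and the TR-FRET signal falls; plate controls were basal vehicle for no effect and high inhibitor control for full effect; nearly all actives have a fitted effect of over 50% in size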
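Steps: plate 2000 CHO-M1 cells per well and culture 16–30 h; add compound and lithium; incubate 30 min, 37C; add d2-IP1 tracer and Eu cryptate anti-IP1 antibody in lysis buffer; read after 10 min at room temperature.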
Sfp inh = Sfp phosphopantetheinyl transferase inhibition | Q9F4F7 | Biochemical Sfp PPTase activity, qHTS | Potency, µM, for the others: largest response in the series, negative = inhibition, usual class: inhibitors | hit rate 3.5% among 310,000 | AID 1490;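 also: the enzyme is Sfp with the accession as filed and its product quenches rhodamine fluorescence; 0% = enzyme reaction without inhibitor and -100% = no enzyme wells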
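Fluorescence-quenching assay with 15 nM Sfp, 5 uM rhodamine-CoA and 12.5 uM BHQ-2-labelled ybbR peptide in pH 7.6 Hepes/MgCl2 buffer. Enzyme was pre-incubated with compound for 15 min at room temperature. Rate was taken from the 30-min fluorescence change (525/598 nm).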
An asterisk follows results filed as active; ? = inconclusive; nt = no result shown; [ ] = remark or other dose. The list is not random: actives were taken first. Their share in the collection is about 3.6%. Unless noted, calls follow the shape of the dose curve; as a rule, active = well fitted curve in the direction sought with a large enough effect; inconclusive = small, poorly fitted or top-dose-only effect, or another doubt; inactive = no such curve, though single readings can be large; an effect the other way counts as inactive or inconclusive. Potency is read from the fitted curve at half-maximal effect.

SMILES | Epigenetic derep | JMJD2E inh | KAT2A inh | NPSR antagonist | IMPase Li inh | Sfp inh
COc1ccc(CCNC(=O)CSc2nnc(-c3ccco3)c(-c3ccco3)n2)cc1OC | nt | nt | -26% | nt | nt | 20µM*
CN(C)CCN1C(=O)CC[C@]2(C)C1=CC[C@@H]1[C@@H]2CC[C@]2(C)[C@H]1CC[C@]2(C)O | nt | nt | nt | nt | 13% | nt
CC(C)CO/N=C1/C[C@@H](O)[C@@H](O)[C@@H]2[C@@H]3C(=O)N(C(C)(C)C)C(=O)[C@H]3CC[C@H]12 | 0%[10.1 µM] | nt | nt | nt | nt | 14%
CN(C)c1ccc(-c2cncnc2-n2ccnc2)cc1 | nt | nt | ? | nt | 23% | -26%
O=C(NCCc1ccccc1)c1cccc(Br)n1 | 0% | nt | 11%[88.6 µM] | nt | 6% | -18%
Cc1ccc(S(=O)(=O)C(CNC(=O)C(=O)NCc2ccc(Cl)cc2)c2cccs2)cc1 (centres undefined) | ? | nt | -3% | nt | nt | nt
Cc1ccnc(Nc2nc(-c3ccc(O)cc3O)cs2)c1 | nt | nt | -2% | nt | nt | 40µM*
CC(=O)N1CCN(c2ccc(NC(=O)c3ccc([N+](=O)[O-])o3)cc2Cl)CC1 | nt | nt | -9% | nt | nt | 13%
COc1cccc(C(=O)NC(=S)Nn2cnnc2)c1OC | -8% | -5% | -8% | 6% | -5% | 22µM*
CC1CCCCN1S(=O)(=O)c1ccc(C(=O)Nc2sccc2C(N)=O)cc1 (centres undefined) | 1% | ? | -14% | 1.6µM* | 32%[38.3 µM] | 9%
N#C/C(=C/c1ccc(C(=O)O)cc1)C(=O)Nc1ccccc1 | 6% | -18% | -6% | -12% | -7% | ?
CCCCNc1oc(-c2ccc(OC)cc2)nc1S(=O)(=O)c1ccccc1 | 0% | -20% | -12% | -6%[46.1 µM] | 29%[38.3 µM] | 50µM*
Cc1ccc(C2=Nc3ccccc3S[C@@H](c3cccc([N+](=O)[O-])c3)C2)cc1 | nt | nt | nt | nt | 16% | nt
CC1=C(C)/C(=N\OC(=O)/C=C/c2ccccc2)C=CC1=O | ? | 0% | 3% | ? | -2%[38.3 µM] | 9%
CCC(Sc1nc(-c2ccccc2)c(C#N)c(=O)[nH]1)C(=O)Nc1cc(C)on1 (centres undefined) | -1% | 3% | -4% | ? | 11µM* | 27%
Cc1nc2ncccn2c1-c1csc(Nc2ccc(S(N)(=O)=O)cc2)n1 | nt | nt | -4% | nt | nt | -20%
Cc1ccc(-c2nc3ccccc3nc2-c2ccccc2)cc1 | nt | nt | -5% | nt | nt | -19%
CC[C@@H](c1ccccc1)n1c(=O)n2n(c1=O)[C@H]1[C@H](O)[C@H]3O[C@@H]3/C(=N/OC/C=C(\C)CCC=C(C)C)[C@@H]1CC2 | 1%[10.1 µM] | nt | nt | nt | nt | 7%
O=C(CC(c1cccs1)N1Cc2ccccc2C1=O)Nc1ccc(Cl)cc1 (centres undefined) | 13% | nt | 0% | nt | nt | nt
Cc1ccc(/C=C2\SC(=S)N(CC3CCCO3)C2=O)o1 (centres undefined) | 15% | ? | -11% | ? | nt | 10µM*
O=C1CCCN1CCCNC(=S)Nc1ccc(Nc2ccccc2)cc1 | 5% | -2% | -7% | -6% | 28% | 56µM*
Cc1ccc2nc(NCCNC(=O)c3ccccc3)c(C#N)cc2c1 | nt | nt | 1% | nt | nt | -6%
NS(=O)(=O)c1ccc(NC(=S)NC2CCCCC2)cc1 | 9% | -5% | 0% | -9% | 0% | 7.9µM*
CCc1ccc(NC(=O)C(CC)Sc2nc3cc4c(cc3c(=O)n2Cc2ccco2)OCO4)cc1 (centres undefined) | 2% | -5% | -5%[0.501 µM] | ? | 19%[38.3 µM] | 45µM*
Cc1cccc(NC(=O)CSc2nnc(-c3ccco3)c(-c3ccco3)n2)c1C | -1% | ? | ? | -17%[46.1 µM] | 12%[38.3 µM] | 32µM*
SMILES | Epigenetic derep | JMJD2E inh | KAT2A inh | NPSR antagonist | IMPase Li inh | Sfp inh
CCc1ccc(-n2c(CCC(=O)O)ccc2-c2cccs2)cc1 | -3% | nt | -11% | nt | nt | nt
COc1cc2c(cc1OC)CN(c1ccc(F)cc1[N+](=O)[O-])CC2 | nt | nt | 0% | nt | nt | 25µM*
Cc1ccccc1NC(=O)C1CCN(c2cc(-c3ccccc3)nc3ncnn23)CC1 | -1% | -3% | -1% | -15% | 8.9µM* | 17%
CCC(=O)Nc1nnc(-c2cccs2)s1 | 12% | ? | -4% | 6% | -8% | 20%
Oc1c(CNc2ccccc2)cc(COCc2ccccc2)c2cccnc12 | nt | nt | -17% | nt | nt | nt
COc1ccc(NC(=O)CN2C(=O)/C(=C3\SC(=S)N(C4CCS(=O)(=O)C4)C3=O)c3ccccc32)cc1 (centres undefined) | ? | -8% | -8% | -1% | nt | 14µM*
Cc1ccccc1NCC(=O)c1ccc(Br)cc1 | ? | ? | -4% | -10%[46.1 µM] | 4%[38.3 µM] | 45µM*
COC(=O)N/N=C\c1cccc(OC(=O)c2cccs2)c1 | 2% | 6% | -3% | 10% | 1% | 6%
N#Cc1c(N)n[nH]c1-c1cc2c([nH]1)CCCC2 | 1% | ? | -4% | -4%[46.1 µM] | -5% | 1%
CSc1ccccc1NC(=O)c1noc(C)c1[N+](=O)[O-] | nt | nt | -11% | nt | nt | 45µM*
COc1ccc(NC(=S)Nn2cnnc2)cc1OC | -4% | -17% | -18% | 3% | 1% | 20µM*
CCCc1ccc(Oc2cn[nH]c2-c2ccc(O)c(C)c2O)cc1 | 0% | -3% | -13% | 10µM* | 28%[38.3 µM] | 21%
Cc1ccc(-c2onc(C)c2C)cc1S(=O)(=O)Nc1cccc(Cl)c1C | -2% | nt | 0% | nt | nt | nt
CC(=O)N1CC=CC1(CC(C)C)C(=O)NCc1ccc(C)o1 (centres undefined) | 0% | 2% | nt | nt | -6% | 45µM*
CCOC(=O)C1=C(C)N=c2s/c(=C/c3ccco3)c(=O)n2C1c1cccc(OC)c1 (centres undefined) | -2% | -3% | -27% | ? | 10%[38.3 µM] | 40µM*
CCCC(=O)Nc1sc(C(=O)OC)c(C)c1C(N)=O | -3% | -9% | -3% | -7%[46.1 µM] | nt | 28µM*
Cc1cccc(OCCn2nnc3sc4c(c3c2=O)CCCC4)c1 | -4% | nt | -10% | nt | nt | nt
O=C(CN1C(=O)/C(=C2\SC(=S)N(C3CCS(=O)(=O)C3)C2=O)c2ccccc21)Nc1ccc(F)cc1 (centres undefined) | 1% | -1% | -4% | -1% | nt | -24%
Cc1nc(SC2CC(=O)N(c3ccccc3)C2=O)n[nH]1 (centres undefined) | 8% | -15% | 1% | 15% | -9% | 16µM*
CCC[C@H](NC(=O)[C@H](CC(C)C)N(C)C(=O)CNC(=O)[C@@H](NC(=O)[C@H](Cc1ccccc1)NC(=O)[C@H](CCCCN)NC(=O)[C@@H](N)CC(=O)O)C(C)C)C(N)=O | nt | nt | -1% | nt | nt | 3%
Cc1cccc(-c2nc3ccccc3c(=O)n2NC(=S)N(C)C)c1 | 2% | -7% | -1% | 6% | 3% | 32µM*
O=C(C1CCCN(Cc2cccnc2)C1)N1CCCCC1 (centres undefined) | 0% | -11% | -8% | -9%[46.1 µM] | nt | 50µM*
CCCN1CCC(=O)N(CCSc2ccc(Br)cc2)CC1 | nt | nt | nt | nt | nt | 5%
N=c1c2c(-c3ccccc3)c(-c3ccccc3)n(Cc3ccco3)c2ncn1Cc1ccco1 | 7% | 3% | -2% | 10µM* | 27%[38.3 µM] | 35µM*
Cc1cc(C)cc(NC(=O)c2cccc(N3CCCS3(=O)=O)c2)c1 | -2% | nt | -15% | nt | nt | nt
